Test results published in publication PMC5540273 (PLoS ONE, 2017).

tested on: ACVRL1; settings: concentration: 1 μM, replicates: in singlicate; n = 1
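Further: KINOMEscan kinase panel screen.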

Row | Compound | %Inh [%]
1 | Cc1nc(N(C)[C@H]2CN(C(=O)CC#N)CC[C@H]2C)c2cc[nH]c2n1 | 5
2 | O=C(Nc1n[nH]c2nc(-c3ccccc3)c(Cl)cc12)C1CC1 [SB-734909] | 0
3 | COc1cccc(C2=C(N(C)c3ccccc3)C(=O)NC2=O)c1 [SB-334865] | 0
4 | COc1ccc(-c2coc3ccc(-c4nnc(SCc5cccc(C#N)c5)o4)cc23)cc1 | 0
5 | O=C(NCCNc1ccnc(Nc2ccc(F)cc2)n1)Nc1ccc2c(c1)OCO2 [GSK1379882] | 0
6 | CCS(=O)c1ccc(-c2coc3ccc(-c4nnc(C)o4)cc23)cc1 (stereo not drawn) | 6
7 | Cc1cccc(-c2nc(Nc3ccc4c(cnn4C)c3)c3ccccc3n2)n1 [GW876731] | 0
8 | CCn1c(-c2nonc2N)nc2ccccc21 [SB-693162/GW549034] | 0
9 | CCC(=O)c1c(-c2ccccc2)c2cc(Cl)ccc2c(=O)n1Cc1cc(S(C)(=O)=O)n(CC(F)F)n1 | 0
10 | COc1cc2ncn(-c3cc(OCc4ccncc4Br)c(C(N)=O)s3)c2cc1OC [GW854278] | 0
11 | COC(=O)c1c(-c2ccccc2)c2cc(C)ccc2c(=O)n1Cc1ccccc1 | 0
12 | Cc1nnc(-c2ccc3ncn(-c4ccc(S(C)=O)cc4)c3c2)o1 (stereo not drawn) | 9
13 | COC(=O)c1c(-c2ccccc2)c2cc(Br)ccc2c(=O)n1Cc1ccc(S(C)(=O)=O)cc1 | 0
14 | CCC(=O)c1c(-c2ccccc2)c2cc(Cl)ccc2c(=O)n1Cc1cc(S(C)(=O)=O)n(CC(N)=O)n1 | 0
15 | COc1cc(Nc2ccnc3ccc(C(F)(F)F)cc23)cc(OC)c1OC [GW577382] | 52
16 | Cc1ccccc1COc1cc(-n2cnc3cc(Cl)ccc32)sc1C(N)=O [GW813349] | 3
17 | Nc1n[nH]c2ncc(-c3ccccc3)cc12 [SB-517081] | 0
18 | CC(C)(C)c1ccc(C(=O)Nc2cn3cc(-c4ccccc4)ccc3n2)cc1 | 5
19 | FC(F)(F)c1ccc(-c2ncn(CCCN3CCOCC3)c2-c2ccncc2)cc1 [SB-217780] | 4
20 | O=C(Nc1n[nH]c2nc(-c3ccccc3)c(Br)cc12)C1CC1 [SB-708998] | 21
21 | COC(=O)c1c(-c2ccccc2)c2cc(Br)ccc2c(=O)n1Cc1ccc(NC(=O)CCC(=O)O)cc1 | 0

tested on: T1, ADCK3; settings: concentration: 1 μM, replicates: in singlicate; n = 1
T1 construct: gene CABC1

Row | Compound | %Inh [%]
22 | Cc1cccc(-c2cc(-c3c[nH]nc3-c3ccccn3)ccn2)c1 [GW679395] | 3
23 | Cc1ccc(Oc2ccc(Nc3ncnc4cc[nH]c34)cc2C)cn1 | 16
24 | O=C1NC(=O)C(c2ccccc2)=C1Nc1cccc(O)c1 [SB-390534] | 0
25 | CCS(=O)(=O)c1ccc(OC)c(Nc2ncc(-c3ccc(F)cc3)o2)c1.Cl [GW591947] | 1
26 | Cl.c1ccc(Cn2cnc3cc(Nc4ncnc5ccccc45)ccc32)cc1 [GW272142] | 13
27 | CN(C)c1cc(-c2ccc3c(N)n[nH]c3c2)nc(N)n1 [GSK2219329] | 9
28 | Cc1nn2c(=O)cc(N3CCOCC3)nc2n1Cc1cccc(Cl)c1Cl [GSK2342769] | 10
29 | Nc1nc(-c2ccccc2F)c(-c2ccnc3ccccc23)s1 [GW560459] | 0
30 | COc1ccc(-n2cnc3c(N)ncnc32)cc1 [SKF-97236] | 0
31 | COc1cccc(C2=C(Nc3cccc(C(=O)O)c3)C(=O)NC2=O)c1 [SB-390770] | 0
32 | COc1cc2nccc(Nc3cccc(Oc4ccccc4)c3)c2cc1OC.Cl [GW284543] | 32
33 | CCCC(=O)Nc1n[nH]c2ncc(-c3cccc4ccccc34)cc12 [SB-642057] | 5
34 | CCc1nc(-c2cccc(C)c2)c(-c2ccncc2)s1 | 55
35 | O=C(Nc1ccc2c(c1)OCO2)NC1CCN(c2ccnc(NCc3ccc(F)cc3)n2)CC1 [GSK1379859] | 0
36 | Cc1ccc(-c2ccc3c(ccc4sc5c(c43)NC[C@@H](C)N=C5N(C)C)n2)cn1 | 0
37 | Cc1nc(N(C)[C@H]2CN(C(=O)CC#N)CC[C@H]2C)c2cc[nH]c2n1 | 0
38 | O=C(Nc1n[nH]c2nc(-c3ccccc3)c(Cl)cc12)C1CC1 [SB-734909] | 0
39 | COc1cccc(C2=C(N(C)c3ccccc3)C(=O)NC2=O)c1 [SB-334865] | 4

Row | Compound | %Inh [%]
40 | COc1ccc(-c2coc3ccc(-c4nnc(SCc5cccc(C#N)c5)o4)cc23)cc1 | 21
41 | O=C(NCCNc1ccnc(Nc2ccc(F)cc2)n1)Nc1ccc2c(c1)OCO2 [GSK1379882] | 9
42 | CCS(=O)c1ccc(-c2coc3ccc(-c4nnc(C)o4)cc23)cc1 (stereo not drawn) | 5
43 | Cc1cccc(-c2nc(Nc3ccc4c(cnn4C)c3)c3ccccc3n2)n1 [GW876731] | 8
44 | CCn1c(-c2nonc2N)nc2ccccc21 [SB-693162/GW549034] | 4
45 | CCC(=O)c1c(-c2ccccc2)c2cc(Cl)ccc2c(=O)n1Cc1cc(S(C)(=O)=O)n(CC(F)F)n1 | 0
46 | COc1cc2ncn(-c3cc(OCc4ccncc4Br)c(C(N)=O)s3)c2cc1OC [GW854278] | 15
47 | COC(=O)c1c(-c2ccccc2)c2cc(C)ccc2c(=O)n1Cc1ccccc1 | 0
48 | Cc1nnc(-c2ccc3ncn(-c4ccc(S(C)=O)cc4)c3c2)o1 (stereo not drawn) | 5
49 | COC(=O)c1c(-c2ccccc2)c2cc(Br)ccc2c(=O)n1Cc1ccc(S(C)(=O)=O)cc1 | 12
50 | CCC(=O)c1c(-c2ccccc2)c2cc(Cl)ccc2c(=O)n1Cc1cc(S(C)(=O)=O)n(CC(N)=O)n1 | 29
51 | COc1cc(Nc2ccnc3ccc(C(F)(F)F)cc23)cc(OC)c1OC [GW577382] | 86
52 | Cc1ccccc1COc1cc(-n2cnc3cc(Cl)ccc32)sc1C(N)=O [GW813349] | 12
53 | Nc1n[nH]c2ncc(-c3ccccc3)cc12 [SB-517081] | 7
54 | CC(C)(C)c1ccc(C(=O)Nc2cn3cc(-c4ccccc4)ccc3n2)cc1 | 25
55 | FC(F)(F)c1ccc(-c2ncn(CCCN3CCOCC3)c2-c2ccncc2)cc1 [SB-217780] | 1
56 | O=C(Nc1n[nH]c2nc(-c3ccccc3)c(Br)cc12)C1CC1 [SB-708998] | 4
57 | COC(=O)c1c(-c2ccccc2)c2cc(Br)ccc2c(=O)n1Cc1ccc(NC(=O)CCC(=O)O)cc1 | 0
